FMDV antiviral – foot and mouth disease virus antiviral activity. 1.2% of 410,000 active. Potency, µM (series often up to 57.9 µM), inactives show at the top dose activity change, negative = inhibition, actives largely listed as inhibitors. AID 1159524. FMDV antiviral cell-based qHTS; calls by dose curve; tested in HEK293T cells; further: read-out not given here; potency means the concentration at half of the fitted maximal effect; nearly all actives have a fitted effect of over 45% in size
MARV entry inh – inhibitors of Marburg virus binding or cell entry; Marburg virus pseudotyped entry inhibition, cell reporter; Potency, µM (series often up to 37.8 µM), for inactives: top-dose activity change, negative = inhibition, hits mostly inhibitors; 1.8% of 300,000 active; AID 540276; calls by dose curve; tested in HEK293 cells; further: potency means the concentration at half of the fitted maximal effect
HCMV inh – blocks human cytomegalovirus replication. HFF cells, HCMV-luciferase reporter, 72 h; active compounds read low. activity change, negative = inhibition, % at 57.5 µM. 4.5% of 410,000 active. AID 1259415; in the data active means activity change below about -60%; inconclusive means no clear call, values can overlap the other calls; inactive means above about -39%
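After 16 h attachment at 37C, HFF cells received test compound and HCMV-luciferase (1 PFU/cell); reporter luminescence read 72 h later, data normalized against buffer-only and known inhibitor Salinomycin.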
HCV inh – blocks hepatitis C virus. AID 651820. Potency, µM (top dose mostly 41.8 µM), inactives show at the highest dose activity change, negative = inhibition, hits mostly inhibitors. Huh7.5.1 HCVcc-Cre infection, luciferase reporter, 44 h. 3.4% of 340,000 active; active means well fitted inhibition curve with a large enough effect; inconclusive means small, poorly fitted or top-dose-only effect, or another doubt; inactive means no such curve, though single readings can be large or run the other way; further: potency means the concentration at half of the fitted maximal effect
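HCVcc-Cre virus at an moi near 0.5 was added right after compound to cells cultured 4 h from seeding (1,000 cells/well). Luciferase activity was determined 44 h later, 15 min after substrate addition at RT.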
Lassa entry inh – Lassa virus entry inhibition. Lassa virus pseudotype entry inhibition, cell reporter. Potency, µM (highest dose often 37.9 µM), for the others: at the highest dose activity change, negative = inhibition, hits mostly inhibitors. 1.2% of 300,000 active. AID 540256; calls by dose curve; tested in HEK293 cells; further: potency means the concentration at half of the fitted maximal effect; nearly all actives have a fitted effect of over 50% in size
An asterisk follows results filed as active; ? = inconclusive; / = no result given; [ ] = remark or other dose. Only some compounds are listed: those with a hit (about 7.9% of all), similar ones and a draw of the others. On the % scale 0 is the no-effect control and ±100 the full control effect.

SMILES | FMDV antiviral | MARV entry inh | HCMV inh | HCV inh | Lassa entry inh
CCOC(=O)C1CCCN(C(=O)Cn2ncc3c(C)n(Cc4ccccc4Cl)c(C)c3c2=O)C1 (stereo not drawn) | ? | 0.2%[46.1 µM] | 3.8 | / | 0.1%[46.1 µM]
COc1ccccc1C(=O)NCc1ccccc1 | 60.8% | 11.1% | -26.4 | 7.5% | 0.6%
COc1ccc(C(=O)OCc2nnc(-c3ccccc3)o2)cc1S(=O)(=O)N1CCOCC1 | 16.6% | ? | -32.8 | -1.9% | 12.0%
Cc1ccc(C(NC(=O)N2CCCCC2)=C(Cl)Cl)cc1F | ? | -10.1% | -79.7* | ? | 1.9%
C=CCN(c1ccccc1)S(=O)(=O)c1cccc(C(=O)Nc2ccc(N3CCOCC3)cc2)c1 | 22.4µM* | ? | ? | 7.08µM* | ?
CCC(=O)N(CC)C1=C(O)c2ccccc2C(=O)C1=O | -24.2% | 1.5% | -105.3* | ? | -11.6%
CN(C)C(=O)O/N=C(\N)COc1ccc(C(C)(C)C)cc1 | -16.2% | / | -100.4* | ? | /
Cc1ccc(C(C)C)c(OCc2ccc(C(=O)N/N=C/c3cccc(O)c3O)cc2)c1 | ? | 7.31µM* | / | 22.4µM* | 11.6µM*
CCC1CN(CCNC(=O)c2cscn2)Cc2cc(OC)ccc2O1 (stereo not drawn) | 3.3% | / | / | / | /
O=C(Nc1ccc2c3c(cccc13)CC2)c1ccccc1 | 47.7% | / | -3.2 | / | /
COc1ccc(CCNc2oc(Cc3ccccc3)nc2C#N)cc1OC | 14.1µM* | ? | -13.8 | 10µM* | -14.7%
CCOC(=O)C1=C(C)N=C2SC(C)C(=O)N2C1c1ccc(C(=O)OC)cc1 (stereo not drawn) | -14.8% | 12.7% | 46.8 | 2.7% | 23.8%
COc1cc(NC(=O)NCC2CCN(Cc3ccccc3Cl)CC2)cc(OC)c1OC | -24.0% | ? | 12.1 | -28.3% | 19.0%[46.1 µM]
Cc1cc(=O)oc2c(C)c(OC(C)C(=O)NCC(O)c3ccccc3)ccc12 (stereo not drawn) | 2.9% | / | ? | ? | /
CCn1c(SCC(=O)N/N=C/c2ccccc2OCC(=O)O)nnc1-c1ccccc1 | -20.9% | / | / | 9.6% | /
O=C(c1ccccc1F)N1C[C@@H]2[C@H](c3ccccc31)[C@H](CO)N2C(=O)c1ccccc1 | / | / | -4.9 | / | /
COc1ccc(N2CCN(C(=O)c3ccc(CS(=O)c4cccc(Cl)c4)o3)CC2)cc1 (stereo not drawn) | ? | / | -73.1* | / | /
CN(C)S(=O)(=O)n1cc(/C=C(\NC(=O)c2ccccc2Cl)C(=O)N2CCCC2)c2ccccc21 | 3.3% | / | ? | 13.7% | /
O=C(Nc1ccc([N+](=O)[O-])cc1)Nc1nc(-c2ccc(Cl)s2)cs1 | ? | ? | -99.9* | ? | ?
CCOc1cc(/C=N/NC(=O)c2ccc(N(C)S(=O)(=O)c3ccccc3)cc2)ccc1OC | ? | -1.8%[46.1 µM] | 34.3 | 8.91µM* | /
O=C(N/N=C/c1ccc(O)cc1)c1cc(-c2ccc3c(c2)OCO3)n[nH]1 | 19.9% | 7.94µM* | ? | ? | ?
CC(C)(C)c1ccc(/C=C/C(=O)Nc2cccnc2)cc1 | -25.8% | ? | 54.1 | -28.9% | ?
CC(C)CNCC(=O)N1c2ccccc2Sc2ccccc21 | -5.7% | ? | -71.4* | 5.8% | -5.5%
O=C(Cc1ccc(S(=O)(=O)N2CCOCC2)s1)Nc1cc(C(F)(F)F)ccc1N1CCCC1 | -29.9% | ? | 26.6 | ? | ?
N#CC(C#N)=c1ccc2c(c1)NC1(CCCCC1)N=2 | 25.1µM* | ? | -84.5* | ? | ?
SMILES | FMDV antiviral | MARV entry inh | HCMV inh | HCV inh | Lassa entry inh
CCc1ccc(Nc2n[n+](-c3ccccc3)c(-c3c(Cl)cccc3Cl)s2)cc1 | 28.2µM* | / | -98.2* | 5.62µM* | /
CCCCC[n+]1cccc2c3ccccc3ccc21 | ? | / | -95.4* | ? | /
CC(C)c1ccc(-c2noc(C3CCCN(C(=O)c4ccc(F)cc4F)C3)n2)cc1 (stereo not drawn) | ? | ? | -8.4 | 11.2µM* | ?
CCCCOCCCNC(=O)C[C@@H]1C[C@@]2(C(=O)OC)CC(C)(C)CC=C2N(Cc2ccc3c(c2)OCO3)C1=O | -19.2% | / | -14.9 | / | /
COc1ccc(/C=C2\CCc3ccccc3C2=O)cc1OC | 15.3% | -11.2% | ? | -0.3% | 1.1%
O=S(=O)(NCC(c1ccc2c(c1)OCO2)N1CCOCC1)c1ccccc1 (stereo not drawn) | 0.0% | 12.7% | -18.5 | 23.4% | -1.6%
COC(=O)c1cccc(C(=O)NCc2nc(-c3cccc(NC(=O)c4ccoc4C)c3)oc2C)c1 | 22.4µM* | / | / | / | /
O=C(NCC1CCC2(CCN(Cc3cccn3-c3ccc(Cl)cn3)CC2)O1)c1ccccc1 (stereo not drawn) | -18.3% | / | / | / | /
C=CCNc1nc(-c2ccccc2)nc(-n2ccnc2)n1 | -11.8% | ? | 10.8 | 2.51µM* | 4.6%
CCOC(=O)c1[nH]c(C)c(CCC(=O)NCc2ccc(OC(C)C)cc2)c1C | -14.8% | / | 2.2 | / | ?
CCCCC1(Cc2cccc([N+](=O)[O-])c2)C(=O)N(c2ccccc2)N(c2ccccc2)C1=O | ? | 15.8µM* | -64.0* | 6.31µM* | ?
COc1ccc(OC)c(NC(=O)CN2C(=O)COc3ccc(S(=O)(=O)NC4CCCC4)cc32)c1 | 8.6% | / | -29.8 | / | -3.9%[46.1 µM]
COc1ccc(CN2CCCC(Cn3cc(C(=O)N4CCCC4)nn3)C2)c(O)c1 (stereo not drawn) | -11.9% | / | / | / | /
CCOc1ccccc1C(=O)Nc1cnn(Cc2ccc(F)cc2)c1 | -10.3% | ? | -63.4* | ? | -9.8%
O=C(c1ccc(S(=O)(=O)Cc2ccccc2Cl)c([N+](=O)[O-])c1)N1CCN(c2ccccn2)CC1 | 15.8µM* | ? | -97.2* | ? | -3.8%
Nc1nn2cc(-c3ccc(Br)cc3)nc2c2ccccc12 | 30.8% | / | 113.2 | ? | /
CCOc1cc(/C=N/NC(=O)CN2CCOCC2)ccc1OCc1ccccc1 | -27.0% | -16.4% | -28.8 | ? | 4.5%
CCc1ccc(O)c(C(=O)c2cnc3cc(-c4ccc(C)cc4)nn3c2)c1 | -3.3% | 9.8%[46.1 µM] | 2.3 | / | ?
Cc1ccc(/C=C/c2onc(C)c2S(=O)(=O)N2CCC(C(=O)N3CCCCC3)CC2)cc1 | -22.0% | / | -38.5 | 8.2% | /
O=C1CC(NS(=O)(=O)c2cccnc2)CN1c1ccc(Cl)cc1 (stereo not drawn) | -12.5% | -5.6% | ? | 6.6% | 1.6%
O=c1oc2cc(Oc3ccc(C(F)(F)F)cc3[N+](=O)[O-])ccc2c2c1CCC2 | ? | 3.3% | -7.0 | ? | 22.1%
CCOC(=O)N1CCN(S(=O)(=O)/C=C/c2ccccc2)CC1 | -12.0% | ? | -10.2 | 5.8% | 0.0%
Cc1cc(N2CCC(C(=O)N3CCN(c4cccc(C)c4C)CC3)CC2)n2ncnc2n1 | -16.0% | ? | -88.6* | ? | -15.8%
COc1cccc(N2CCc3c(C)nc4ccc(Cl)cc4c32)c1 | ? | 11.2µM* | -22.0 | ? | ?
CCc1ccc(/C=N/NC(=O)c2cc(C3CC3)nc3ccccc23)s1 | -13.7% | ? | -28.4 | 8.91µM* | -28.3%
SMILES | FMDV antiviral | MARV entry inh | HCMV inh | HCV inh | Lassa entry inh
CCc1ccc(C(=O)NNc2ccccc2F)cc1 | 66.3% | 4.47µM* | ? | -2.0% | ?
c1ccc(-c2nc(NC3CCCC3)c3ccccc3n2)cc1 | ? | ? | 20.2 | 1.26µM* | -25.2%
Cc1ccc(S(=O)(=O)N(c2cccc(C(F)(F)F)c2)C2C=CS(=O)(=O)C2)cc1 (stereo not drawn) | / | -22.9% | -36.8 | 10µM* | -2.4%
COc1ccccc1N1C(=O)c2cccc3c(Cl)ccc(c23)C1=O | -28.8% | 0.7% | -82.2* | ? | ?
O=C(NCCc1ccc(Cl)cc1)c1ccc(CS(=O)(=O)Cc2ccccc2F)o1 | 39.8µM* | / | -37.5 | / | ?
COc1ccc(/C=N\NC(=O)c2ccccc2Br)cc1COc1ccccc1 | ? | / | ? | 14.1µM* | /

From PubChem BioAssay
